About 7,000 (2%) of roughly 350,000 compounds were called active. Many of the other results were omitted from the sample, so actives are more common in it than they were. A number with no mark means an inactive call. Cut-off read from the data, not from the text of the source: active = activation above about 40%; inconclusive = no clear call, values can overlap the other calls; inactive = below that.
assay: raisers of Bmi1 knock-in reporter signal – mouse ES cells, Bmi1 luciferase knock-in, single point, esBAF inhibitor project, primary screen (AID 602393); settings: 24 h, at 12.5 µM, stronger effect = higher value, 100% = twice the neutral-well signal;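 note: 0% = median of the plate's neutral control wells and 100% = double that signal; a rise in the Bmi1 reporter signal indicates esBAF inhibition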

First: CO[C@@H]1CN(C)C(=O)c2cc(NS(C)(=O)=O)ccc2OC[C@H](C)N(C(=O)C2CC2)C[C@@H]1C
Second: CO[C@H]1CN(C)C(=O)c2ccc(NS(=O)(=O)c3cn(C)cn3)cc2OC[C@@H](C)N(C)C[C@@H]1C
The reporter increase of the first is higher: 0.928% for the first, -7.11% for the second.

Compared with `COCC#Cc1cnc2c(c1)C(=O)N([C@H](C)CO)C[C@H](C)[C@H](CN(C)Cc1ccc(-c3ccccc3)cc1)O2`, `COc1ccc(NC(=O)Nc2cccc3c2O[C@H](CN(C)Cc2ccc(Cl)c(Cl)c2)[C@H](C)CN([C@@H](C)CO)C3=O)cc1` is higher in reporter increase: -4.32% for the first, 4.75% for the second.

Compared with `Cc1c(C(N)=O)sc2ncn(CCOc3ccccc3)c(=O)c12`, `O=C(NCCOc1ccccc1)c1ccccc1F` is lower in reporter increase: 16.1% for the first, -7.45% for the second.

Compared with `COCC(=O)Nc1ccc2c(c1)[C@H]1C[C@H](CC(=O)NCc3ccccn3)O[C@H](CO)[C@H]1O2`, `COCCNC(=O)C[C@@H]1C[C@@H]2c3cc(NC(=O)Nc4ccc(C(F)(F)F)cc4)ccc3O[C@@H]2[C@@H](CO)O1` is lower in reporter increase: 0.452% for the first, -4.42% for the second.

Compared with `C[C@@H](NC(=O)C[C@@H]1CC[C@@H]2[C@H](COC[C@@H](O)CN2C(=O)Nc2cccc(F)c2)O1)c1ccccc1`, `COc1cccc(NC(=O)C[C@@H]2CC[C@@H]3[C@H](COc4ccc(NC(=O)C5CCOCC5)cc4C(=O)N3C)O2)c1` is lower in reporter increase: 11.2% for the first, 1.18% for the second.

Going from `CCCN(C)C[C@H]1Oc2ncc(C#CC3CCCCC3)cc2C(=O)N([C@H](C)CO)C[C@@H]1C` to `CC(C)C#Cc1cnc2c(c1)C(=O)N([C@@H](C)CO)C[C@@H](C)[C@H](CN(C)C(=O)CCN1CCCCC1)O2`, the reporter increase rises from -4.47% to 0.29%.

Compared with `C[C@@H]1CN([C@@H](C)CO)C(=O)Cc2cc(NS(=O)(=O)c3cccs3)ccc2O[C@H]1CN(C)S(=O)(=O)c1ccc(F)cc1`, `C[C@H](CO)N1C[C@H](C)[C@@H](CN(C)S(=O)(=O)c2ccc(Cl)cc2)Oc2ccc(NS(=O)(=O)c3cccs3)cc2CC1=O` is higher in reporter increase: -3.47% for the first, 6.86% for the second.

Compared with `COc1ccc(NS(=O)(=O)c2ccc3oc(SCC(N)=O)nc3c2)cc1`, `COc1ccc(NC(=O)N[C@H]2CC[C@@H](CCNS(=O)(=O)c3cccc(Cl)c3)O[C@H]2CO)cc1` is lower in reporter increase: 4.52% for the first, 1.55% for the second.

Going from `COc1ccc(S(=O)(=O)N(C)C)cc1NC(=O)CSc1ncccn1` to `C[C@H]1CN([C@@H](C)CO)S(=O)(=O)c2ccc(-c3cncnc3)cc2O[C@H]1CN(C)Cc1ccncc1`, the reporter increase rises from -0.957% to 0.176%.

First: C[C@H](CO)N1C[C@H](C)[C@@H](CN(C)Cc2ccccc2)OCCCC[C@H](C)Oc2ccc(NC(=O)Cc3ccccc3)cc2C1=O
Second: C[C@@H]1CCCCO[C@H](CN(C)Cc2ccc3c(c2)OCO3)[C@@H](C)CN([C@H](C)CO)C(=O)c2cc(N(C)C)ccc2O1
The reporter increase of the first is higher: 1.95% for the first, 0.519% for the second.

Compared with `CCc1ccc(NC(=O)Cn2nnc(C(=O)NCc3ccc4c(c3)OCO4)c2N)cc1`, `O=C(Cc1ccccc1)Nc1ccc(C(=O)Nc2ccccc2C(=O)O)cc1` is lower in reporter increase: -0.239% for the first, -1.37% for the second.

Going from `O=C(Nc1ccc2c(c1)OCCO2)C(C1CC1)N1CCC(Cc2ccccc2)CC1` (stereo not drawn) to `C[C@H](CO)N1C[C@H](C)[C@@H](CN(C)Cc2ccc(Oc3ccccc3)cc2)OCc2cn(nn2)CCCC1=O`, the reporter increase rises from -12.5% to 0.422%.

Going from `C[C@@H]1CN([C@H](C)CO)C(=O)c2cc(NC(=O)c3ccncc3)ccc2O[C@H]1CN(C)C(=O)Nc1ccc(C(F)(F)F)cc1` to `C[C@H](CO)N1C[C@H](C)[C@@H](CN(C)S(=O)(=O)c2ccc(F)cc2)Oc2ccc(NC(=O)CCCCCC(=O)Nc3ccccc3N)cc2CC1=O`, the reporter increase falls from 8.53% to 1.27%.

Compared with `Cc1ccccc1S(=O)(=O)NCC[C@@H]1CC[C@H](NC(=O)C2CCC2)[C@@H](CO)O1`, `O=C(C[C@@H]1CC[C@H]2[C@@H](COC[C@@H](O)CN2S(=O)(=O)c2cccc(Cl)c2)O1)N1CCCCC1` is lower in reporter increase: -0.558% for the first, -2.86% for the second.

First: Nc1nnnn1/N=C/c1cccs1
Second: Cc1ccc(N2CCN(/N=C/c3cccs3)CC2)cc1
The reporter increase of the first is lower: 2.23% for the first, 13.6% for the second.

Compared with `C[C@H]1CN([C@@H](C)CO)C(=O)CCCn2cc(nn2)CO[C@H]1CN(C)C(=O)Nc1ccc(F)cc1`, `Cc1noc(C)c1S(=O)(=O)Nc1ccc2c(c1)C(=O)N([C@H](C)CO)C[C@@H](C)[C@@H](CN(C)S(=O)(=O)c1ccc(Cl)cc1)O2` is higher in reporter increase: -7.14% for the first, 6.53% for the second.

Compared with `CCC(=O)N1C[C@H](C)[C@H](OC)CN(C)C(=O)c2ccc(NC(=O)Nc3ccc(Cl)cc3)cc2OC[C@H]1C`, `Cc1nc2ccc(C(=O)N/N=C/c3ccc(O)cc3)cc2[nH]1` is lower in reporter increase: 4.13% for the first, -6.33% for the second.

Compared with `N#CNC1=NCN(CCc2ccccc2)CN1`, `CC1CCN(Cc2nc3c(c(=O)n(C)c(=O)n3C)n2CCc2ccccc2)CC1` is higher in reporter increase: -7.73% for the first, -5.75% for the second.

Compared with `O=C(CNC(=O)c1ccco1)NNC(=O)c1ccc(Br)cc1`, `CC(C)c1c(C(=O)N/N=C/c2ccc(-c3ccccc3)cc2)nnn1-c1nonc1N` is lower in reporter increase: -0.872% for the first, -2.09% for the second.

Compared with `Cc1cccc(C)c1OCCN1CCOCC1`, `CC(C)(c1ccccc1)c1ccc(OCCN2CCCC2)cc1` is lower in reporter increase: -3.46% for the first, -18.8% for the second.

With `Cc1nn(CCOc2ccccc2)c(=O)n1-c1ccccc1F` the reporter increase was 49.4% (active).
In the case of `CN(C)S(=O)(=O)c1ccc2oc(SCC(=O)Nc3ccccc3F)nc2c1`, the reporter increase is reported as 56% (active).
For `Nc1c(C(=O)Nc2ccc3c(c2)OCCO3)nnn1Cc1ccccc1`, the reporter increase was 62.1% (active).
For `C(=N/N1CCN(c2ccccc2)CC1)/c1cccs1`, the reporter increase was 45.3% (active).
In the case of `c1ccc(CCN2CN=C(Nc3nc4ccccc4o3)NC2)cc1`, the reporter increase is reported as 45.9% (active).
With `CC(C)(C)c1ccc(C(=O)NNC(=O)Cc2ccccc2)cc1` the reporter increase was 49% (active).
With `c1ccc(-c2ccc(OCCN3CCOCC3)cc2)cc1` the reporter increase was 50.5% (active).
For `Cc1nonc1C(=O)N/N=C/c1ccc(O)cc1`, the reporter increase was 50.7% (active).

Source: PubChem BioAssay AID602393 (Broad Institute, 2012)
